Screening results as filed in PubChem BioAssay.
Rows were chosen to be rich in hits. Some 17% of all compounds tested hit in one or more screens of this group.
HepG2 tox: counter-screen for TGF-b inhibitors: cytotoxicity in HepG2 cells | HepG2 CAGA-GFP viability, ATP luminescence, 18 h | Potency, µM (doses to about 46.1 µM), for the others: top-dose activity change, negative = cytotoxicity, hits mostly cytotoxic | hit rate 0.76% among 410,000
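HepG2 CAGA-GFP cells (1000/well, DMEM with 1% FBS) received compound, then TGF-beta at 500 pg/mL final, and were incubated 18 hours at 37 degrees C. Viability was read by CellTiter-Glo luminescence. Media-only wells were set as complete cell-killing and DMSO as no toxicity.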
TDP1 cell CPT: growth inhibition of DT40 Tdp1-/-;hTDP1 cells with camptothecin (screen for TDP1 inhibitors) | chicken DT40 Tdp1-/-;hTDP1 cells + 20 nM CPT, ATP luminescence, 48 h | hit rate 12% among 420,000 | Potency, µM (top dose mostly 46.2 µM), inactives show at the top dose activity change, negative = growth inhibition, hits mostly inhibitors; further: on the % scale 0 is the no-effect control and ±100 the full control effect; nearly all actives have a fitted effect of over 55% in size
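Chicken DT40 Tdp1-/- cells complemented with human TDP1, 400 cells/well, exposed to compounds plus 20 nM camptothecin for at least 48 h at 37 C; viability read as ATP content by CellTiter-Glo luminescence.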
DT40 TDP1 no CPT: qHTS for Inhibitors of human tyrosyl-DNA phosphodiesterase 1 (TDP1): qHTS in cells in absence of CPT; hit rate 15% among 420,000; Potency, µM (top dose mostly 46.2 µM), inactives show top-dose activity change, negative = growth inhibition, hits mostly inhibitors; DT40 Tdp1-/- hTDP1 cells, no CPT, ATP luminescence, 48 h; further: on the % scale 0 is the no-effect control and ±100 the full control effect; nearly all actives have a fitted effect of over 55% in size
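Stably hTDP1-transfected Tdp1-null chicken DT40 cells were treated with library compounds minus camptothecin and grown for at least 48 hr at 37 °C, after which cellular ATP was quantified by luminescence.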
HT1080NT lethal: kills 2HG-producing HT-1080-NT fibrosarcoma cells; hit rate 1.6% among 360,000; Potency, µM (top dose mostly 46.1 µM), for the others: top-dose activity, negative = less viability, usual class: cytotoxic; AID 686970; HT-1080-NT fibrosarcoma viability, CellTiter-Glo ATP luminescence, 48 h;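 further: NT is the 2HG producing partner of a matched IDH1 knockdown line; 0% = DMSO-treated cells and -100% = media-only wells without cells; nearly all actives have a fitted effect of over 55% in size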
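A 48-hour cytotoxicity screen used HT-1080-NT cells plated 2 hours before compound delivery. ATP-based CellTiter-Glo luminescence measured viability, normalized to DMSO and no-cell controls.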
TGFb inhibitor: inhibitors of TGF-b signaling; HepG2 CAGA-GFP TGF-b/SMAD3 reporter, GFP fluorescence, 18 h; TGF-beta stimulated, 500 pg/mL final; AID 588855; hit rate 1.2% among 410,000; Potency, µM (series often up to 46.1 µM), without a hit: at the highest dose activity, negative = inhibition, actives largely listed as inhibitors; further: on the % scale 0 is the no-effect control and ±100 the full control effect; nearly all actives have a fitted effect of over 65% in size
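Inhibition was scored as loss of TGF-beta-induced (500 pg/mL final, 18 hours, 37 degrees C) GFP in HEPG2 cells carrying a CAGA-GFP reporter, in DMEM with 1% FBS. Well GFP was summed per cell; Activity was normalised to unstimulated and stimulated DMSO wells, then concentration-response fitting.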
HT1080 IDH1KD tx: kills HT-1080 cells with IDH1 knockdown. HT-1080 IDH1 knockdown viability, ATP luminescence, 48 h. Potency, µM (titrated, usually from 46.1 µM), for inactives: at the highest dose activity, negative = toxicity, actives largely listed as cytotoxic. AID 686971. hit rate 2% among 360,000;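 further: 0% = DMSO wells and -100% = cell-free medium wells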
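In this qHTS, HT-1080 cells depleted of IDH1 are exposed for 48 h at 37 °C to compound titrations. Toxicity is scored from CellTiter-Glo luminescence, with DMSO as full viability and medium alone as none.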
* = called active by the depositor; ? = inconclusive; . = not tested or not shown; [ ] = dose if it differs, or a comment. The call rests on the fitted dose curve; in most records, active means well fitted curve in the direction sought with a large enough effect; inconclusive means small, poorly fitted or top-dose-only effect, or another doubt; inactive means no such curve, though single readings can be large; an effect the other way counts as inactive or inconclusive. Potency means the concentration at half of the fitted maximal effect.

SMILES	HepG2 tox	TDP1 cell CPT	DT40 TDP1 no CPT	HT1080NT lethal	TGFb inhibitor	HT1080 IDH1KD tx
CC(=O)c1c(NCCc2ccccc2)nc(=S)n(-c2ccccc2)c1C	-103%	21µM*	18µM*	-15%	?	-12%
CCOC(=O)c1c(NC(=O)COc2cccc3c2CCN(C)C3=O)sc2c1CCC2	4%	13µM*	9.2µM*	?	-8%	?
O=C(C[n+]1ccc(C(=O)c2ccccc2)cc1)Nc1cccc([N+](=O)[O-])c1	.	21µM*	16µM*	-17%	.	-20%
Cc1ccc(-c2nnc(Nc3ccc(F)cc3)c3ccccc23)cc1S(=O)(=O)NC(C)C	0%	?	9.2µM*	.	-9%	.
O=c1[nH]c2cc3c(cc2cc1CN(Cc1ccccc1)Cc1nnnn1Cc1ccco1)OCCO3	-37%	?	?	13%	-28%	?
O=Nc1nc2ncccn2c1-c1ccccc1	12%	0.092µM*	0.52µM*	-1%	-7%	12µM*
CC(C)Cn1c(O)c(N=NC(=O)c2cccc(S(=O)(=O)N3CCCCC3)c2)c2ccccc21	1%	16µM*	13µM*	3%	?	-2%
COC(=O)c1ccccc1NC(=O)c1cnn2c1NC(=C1CC1)C=C2C(F)F	3%	?	?	.	24%	.
C=CC[C@H](CC(=O)N[C@H](CO)Cc1ccccc1)C(=O)N[C@H](COC(=O)[C@@H](CC=C)CC(=O)OC(C)(C)C)Cc1c[nH]c2ccccc12	-28%	?	?	-8%	-29%	-10%
CC(NC(=O)CN1C(=O)c2cccnc2Oc2ccc(Cl)cc21)c1ccccc1 (configuration not stated)	-3%	?	?	.	-39%	.
CN(CC1(C)CCCO1)S(=O)(=O)c1ccc(Cl)c(S(N)(=O)=O)c1 (configuration not stated)	.	?	-2%	.	.	.
Cc1ccc2[nH]c(C(=O)N3CCc4c(cnc(C)c4CNC(=O)c4ccccc4F)C3)cc2c1	.	19%[9.04 µM]	-17%	.	.	.
CCc1nc2ccc(C(=O)Nc3cc(-c4ccccc4)ccc3OC)cn2c1N(C)CCC(C)C	-108%	18µM*	21µM*	?	?	?
CCN(C(=O)CSc1ccc(S(=O)(=O)N2CCOCC2)cn1)c1ccccc1	-9%	?	16µM*	4%	6%	-13%
O=C(C[n+]1cccc(C(=O)Nc2ccccc2)c1)c1ccc(Cl)cc1	.	?	16µM*	-11%	.	?
CCC(SC1=N/C(=C/c2ccccc2OC)C(=O)N1c1ccccc1)C(=O)Nc1cc(C)on1 (configuration not stated)	15%	12µM*	8.2µM*	4%	-10%	5%
CC1(C(=O)NC2CCCC2)CCN1C(=O)Cc1ccc(-c2ccccc2)cc1 (configuration not stated)	-25%	16µM*	23µM*	?	-11%	?
O=C(CN1C(=O)C2C3C=CC(C3)C2C1=O)NCCc1ccccc1 (configuration not stated)	6%	12µM*	23µM*	8%	-1%	20%
CC1(C(=O)Nc2ccc(Cl)c(Cl)c2)CCN1Cc1ccccc1OC(F)F (configuration not stated)	-3%	16µM*	12µM*	-2%	2%	2%
Cc1ccc(OCC(=O)Nc2ccc(Cl)c(-c3nc4ncccc4o3)c2)cc1C	13%	.	.	.	17%	.
COc1cnc(-c2ccccn2)nc1Sc1ccccc1Cl	-17%	1.5µM*	1µM*	?	-8%	-29%
CCN(CC)S(=O)(=O)c1cccc(C(=O)Nc2ccccc2C(=O)Nc2ccc(OC)cc2)c1	-3%	10µM*	10µM*	.	?	.
O=C(Cc1ccccc1)Nc1ccc2oc(=O)ccc2c1	14%	2%	-6%	9%	-2%	15%
Cc1ccc(Cl)cc1-n1c(SCC(=O)NCc2ccccc2)nc2n[nH]c(C)c2c1=N	-32%	?	?	.	-26%	.
CCN(CC(=O)Nc1c(F)cccc1F)C(=O)c1cnccn1	-4%	0%	7%	10%	-4%	18%
SMILES	HepG2 tox	TDP1 cell CPT	DT40 TDP1 no CPT	HT1080NT lethal	TGFb inhibitor	HT1080 IDH1KD tx
COc1ccc(C(=O)NC(=S)Nc2ccc(CN3CCOCC3)cc2)cc1OC	-21%	?	21µM*	3%	-4%	-2%
CC1CCCC(NC(=O)COC(=O)c2sc3ccccc3c2Cl)C1C (configuration not stated)	-1%	-22%	-13%	-8%	0%	3%
COc1ccc(CC(=O)NC2CCN(Cc3nnnn3C(C)(C)C)CC2)cc1OC	-1%	-5%	-2%	1%	-4%	1%
Cc1ccc(C(=O)N2CCN(c3ccccc3)CC2)cc1S(=O)(=O)N1CCCC1	-10%	29µM*	?	-3%	-31%	-21%
Cc1ccc(C)c(S(=O)(=O)NCc2ccc(C(=O)NCc3ccccn3)cc2)c1	20%	-8%	-27%	-1%	33%	-4%[9.24 µM]
CCC1CN(C(=O)NCc2ccccc2)c2cc(C)ccc2O1 (configuration not stated)	4%	?	?	0%	?	1%
O=C(c1cccc2ccccc12)C1CCCN(C(=O)CCCn2cncn2)C1 (configuration not stated)	-45%	-22%	16µM*	-3%	6%	-10%
O=C(Nc1cccc2ccccc12)OC1C=CS(=O)(=O)C1 (configuration not stated)	2%	?	21µM*	18µM*	1%	?
CC1CCN(S(=O)(=O)c2ccc3c(c2)N(CC(=O)N(C)Cc2ccccc2)C(=O)CO3)CC1	3%	?	21µM*	.	0%	.
Cc1cc(C(=O)OCC(=O)Nc2ccccc2Br)c(C)o1	-5%	-18%	-1%	11%	5%	20%
COc1ccc(/C=C2\N=C(c3ccc(C)cc3)OC2=O)cc1	6%	3%	-4%	6%	25%	7%
